Experimental data published in PubChem BioAssay (EPA / NIEHS).
Several values for one entry are separate records, joined by “and”; a condition that tells them apart may be missing. Equal values may be shown once. A structure can be active in one record and inactive in another. Activity calls are given as the source filed them. How the source made its calls: active means hit-call score of the fitted dose curve at least 0.9, where 1 is the maximum; inactive means score below 0.9.

Test: ATG_RORE_CIS: Attagene CIS-FACTORIAL HepG2 Assay for human RAR-related Orphan Receptor Element (RORE) (AID 2282959)
Settings: HepG2 Attagene cis-factorial RORE reporter, mRNA; actives raise or lower the signal
In short: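 Transiently transfected HepG2 reporter cells were treated 24 h. Reporter transcripts were detected by RT-PCR and capillary electrophoresis, with bidirectional fitting against DMSO.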
For `COc1cc(-c2ccc(N)c(OC)c2)ccc1N`, the AC50 was 15.7 µM (active) and 33.6 µM (active). For `CCSC(C)CC1CC(=O)C(C(CC)=NOC/C=C/Cl)=C(O)C1` (configuration not stated), the outcome was “inactive”. In the case of `CC(=O)C=C(C)C`, the outcome is reported as “inactive”. With `CCC(=O)c1ccccc1` the outcome was “inactive”. For `CN(C)N=O`, the outcome was “inactive”. In the case of `CCc1ccccc1N`, the outcome is reported as “inactive”. In the case of `BrCCBr`, the outcome is reported as “inactive”. In the case of `C[C@]12CC[C@H](O)CC1=CC[C@@H]1[C@@H]2CC[C@]2(C)C(=O)CC[C@@H]12`, the outcome is reported as “inactive”. In the case of `Nc1cccc2ccccc12`, the outcome is reported as “inactive”. For `O=Cc1cccc(Oc2ccccc2)c1`, the outcome was “inactive”. With `O=CC=O` the outcome was “inactive”. With `O=[N+]([O-])c1ccc2c3c(cccc13)CC2` the outcome was “inactive”. With `C[C@H]1O[C@@H](O[C@H]2[C@@H](O)C[C@H](O[C@H]3[C@@H](O)C[C@H](O[C@H]4CC[C@@]5(C)[C@H](CC[C@@H]6[C@@H]5CC[C@]5(C)[C@@H](C7=CC(=O)OC7)CC[C@]65O)C4)O[C@@H]3C)O[C@@H]2C)C[C@H](O)[C@@H]1O` the outcome was “inactive”. For `O=C/C=C/c1ccccc1`, the outcome was “inactive”. In the case of `Clc1ccc(C2(Cn3cncn3)CC(Br)CO2)c(Cl)c1` (configuration not stated), the AC50 is reported as 70.7 µM (active). With `CCCCCCCCC(=O)NCc1ccc(O)c(OC)c1` the outcome was “inactive”. With `Nc1ccc(-c2ccc(N)c(Cl)c2)cc1Cl` the AC50 was 24.3 µM (active). In the case of `CCC1(c2ccc(N)cc2)CCC(=O)NC1=O` (configuration not stated), the outcome is reported as “inactive”. For `Oc1ccc(-c2ccccc2)cc1`, the AC50 was 162 µM (active). For `CC(=O)[O][Hg][c]1ccccc1`, the AC50 was 3.71 µM (active). In the case of `O=C(O)C(Cl)(Cl)Cl`, the outcome is reported as “inactive”. With `CC(C)(c1ccccc1)c1ccc(O)c(C(C)(C)c2ccccc2)c1` the outcome was “inactive”. For `COC[C@H](C)N(C(=O)CCl)c1c(C)csc1C`, the outcome was “inactive”. For `CC(=[OH+])/C=C(/C)[O-].CC(=[OH+])/C=C(/C)[O-].CC(=[OH+])/C=C(/C)[O-].[Fe]`, the outcome was “inactive”. For `CCCCCCCCc1ccc(O)cc1`, the outcome was “inactive”. With `C[C@H]1CCCC(=O)CCC/C=C/c2cc(O)cc(O)c2C(=O)O1` the outcome was “inactive”. In the case of `O=C(O)C(F)(F)C(F)(F)C(F)(F)C(F)(F)C(F)(F)C(F)(F)C(F)(F)C(F)(F)C(F)(F)C(F)(F)F`, the AC50 is reported as 24.2 µM (active) and the outcome is reported as “inactive”. In the case of `Cc1ccc2ccccc2c1C`, the outcome is reported as “inactive”. In the case of `O=S(=O)(c1ccc(Cl)cc1)c1ccc(Cl)cc1`, the outcome is reported as “inactive”. For `CC(C)(C)c1cc(O)ccc1O`, the AC50 was 54.6 µM (active). In the case of `COC(=O)Cc1ccccc1`, the outcome is reported as “inactive”. For `O=C(O)C(F)(F)C(F)(F)C(F)(F)C(F)(F)C(F)(F)C(F)(F)F`, the outcome was “inactive”. For `N#CCCO`, the outcome was “inactive”. With `C[C@]12CCC(=O)C[C@@H]1CC[C@@H]1[C@@H]2CC[C@]2(C)[C@@H](O)CC[C@@H]12` the AC50 was 42.3 µM (active) and the outcome was “inactive”. With `CCc1ccccc1C` the outcome was “inactive”.

Test: ATG_Sox_CIS: Attagene CIS-FACTORIAL HepG2 Assay for human SRY-box transcription factor (SOX) (AID 2282960)
Settings: HepG2 Attagene cis-factorial SOX reporter, mRNA; actives raise or lower the signal
In short: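 Gain- or loss-of-signal endpoint, fitted bidirectionally with DMSO as negative control. Based on reporter mRNA from transfected HepG2 cells harvested 24 h post-treatment and quantified via RT-PCR and capillary electrophoresis.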
With `COc1cc(-c2ccc(N)c(OC)c2)ccc1N` the outcome was “inactive”. In the case of `CCSC(C)CC1CC(=O)C(C(CC)=NOC/C=C/Cl)=C(O)C1` (configuration not stated), the outcome is reported as “inactive”. In the case of `CC(=O)C=C(C)C`, the outcome is reported as “inactive”. For `CCC(=O)c1ccccc1`, the outcome was “inactive”. In the case of `CN(C)N=O`, the outcome is reported as “inactive”. In the case of `CCc1ccccc1N`, the outcome is reported as “inactive”. In the case of `BrCCBr`, the outcome is reported as “inactive”. With `C[C@]12CC[C@H](O)CC1=CC[C@@H]1[C@@H]2CC[C@]2(C)C(=O)CC[C@@H]12` the outcome was “inactive”. For `Nc1cccc2ccccc12`, the outcome was “inactive”. For `O=Cc1cccc(Oc2ccccc2)c1`, the outcome was “inactive”. In the case of `O=CC=O`, the outcome is reported as “inactive”. With `CCC[CH2][Sn]([CH2]CCC)([CH2]CCC)[O]C(=O)c1ccccc1` the outcome was “inactive”. With `O=[N+]([O-])c1ccc2c3c(cccc13)CC2` the outcome was “inactive”. For `C[C@H]1O[C@@H](O[C@H]2[C@@H](O)C[C@H](O[C@H]3[C@@H](O)C[C@H](O[C@H]4CC[C@@]5(C)[C@H](CC[C@@H]6[C@@H]5CC[C@]5(C)[C@@H](C7=CC(=O)OC7)CC[C@]65O)C4)O[C@@H]3C)O[C@@H]2C)C[C@H](O)[C@@H]1O`, the outcome was “inactive”. With `O=C/C=C/c1ccccc1` the outcome was “inactive”. For `Clc1ccc(C2(Cn3cncn3)CC(Br)CO2)c(Cl)c1` (configuration not stated), the outcome was “inactive”. In the case of `Clc1ccc(COC(Cn2ccnc2)c2ccc(Cl)cc2Cl)cc1` (configuration not stated), the outcome is reported as “inactive”. In the case of `CCCCCCCCC(=O)NCc1ccc(O)c(OC)c1`, the outcome is reported as “inactive”. For `Nc1ccc(-c2ccc(N)c(Cl)c2)cc1Cl`, the outcome was “inactive”. With `CCC1(c2ccc(N)cc2)CCC(=O)NC1=O` (configuration not stated) the outcome was “inactive”. With `Oc1ccc(-c2ccccc2)cc1` the AC50 was 145 µM (active). For `CCCCCCCCCl`, the outcome was “inactive”. For `CC(=O)[O][Hg][c]1ccccc1`, the outcome was “inactive”. In the case of `O=C(O)C(Cl)(Cl)Cl`, the outcome is reported as “inactive”. For `CC(C)(c1ccccc1)c1ccc(O)c(C(C)(C)c2ccccc2)c1`, the outcome was “inactive”. For `COC[C@H](C)N(C(=O)CCl)c1c(C)csc1C`, the outcome was “inactive”. In the case of `CC(=[OH+])/C=C(/C)[O-].CC(=[OH+])/C=C(/C)[O-].CC(=[OH+])/C=C(/C)[O-].[Fe]`, the outcome is reported as “inactive”. In the case of `CCCCCCCCc1ccc(O)cc1`, the outcome is reported as “inactive”. In the case of `C[C@H]1CCCC(=O)CCC/C=C/c2cc(O)cc(O)c2C(=O)O1`, the outcome is reported as “inactive”. In the case of `O=C(O)C(F)(F)C(F)(F)C(F)(F)C(F)(F)C(F)(F)C(F)(F)C(F)(F)C(F)(F)C(F)(F)C(F)(F)F`, the AC50 is reported as 58.4 µM (active) and the outcome is reported as “inactive”. With `Cc1ccc2ccccc2c1C` the outcome was “inactive”. For `O=S(=O)(c1ccc(Cl)cc1)c1ccc(Cl)cc1`, the outcome was “inactive”. With `CC(C)(C)c1cc(O)ccc1O` the AC50 was 179 µM (active). In the case of `COC(=O)Cc1ccccc1`, the outcome is reported as “inactive”. For `COC(=O)c1sccc1S(=O)(=O)NC(=O)Nc1nc(C)nc(OC)n1`, the outcome was “inactive”. In the case of `O=C(O)C(F)(F)C(F)(F)C(F)(F)C(F)(F)C(F)(F)C(F)(F)F`, the outcome is reported as “inactive”. In the case of `N#CCCO`, the outcome is reported as “inactive”. With `C[C@]12CCC(=O)C[C@@H]1CC[C@@H]1[C@@H]2CC[C@]2(C)[C@@H](O)CC[C@@H]12` the outcome was “inactive”. In the case of `CCc1ccccc1C`, the outcome is reported as “inactive”.
